Data reported in PubChem BioAssay AID2314 (National Center for Advancing Translational Sciences (NCATS), 2010).
“And” between values parts separate entries of the source, which are not always exact repeats. Equal entries are not always repeated. About 37,000 (12%) of roughly 300,000 compounds were called active. Cut-off read from the data, not from the text of the source: active = max response mostly above about 13% (no sharp cut-off); inactive = mostly below about 14%. Only a selection was taken, and actives are over-represented in it overall.

Test: Cycloheximide Counterscreen for Small Molecule Inhibitors of Shiga Toxin; note: read at 38.3 µM for the half of the compounds with a filed dose; 0% is about no effect
Details: cell reporter, cycloheximide protein synthesis inhibition counterscreen; hits give high values

| Compound | max response |
| --- | --- |
| CCOC(=O)c1c(NC(=O)c2ccc(S(=O)(=O)N(C)CC3CCCO3)cc2)sc2c1CC(C)(C)NC2(C)C (stereo not given) | -4.44% (inactive) |
| O=C1OC2(CCCCC2)CC2=C1C1O[C@](c3ccsc3)(Cc3ccccc31)O2 | -3.19% (inactive) |
| Cc1cccc(Oc2c([N+](=O)[O-])c(=O)n(C)c3ccccc23)c1 | 6.49% (inactive) |
| CCc1ccccc1NC(=O)c1ccc2snnc2c1 | -0.462% (inactive) |
| COc1c(O)ccc2c1CN1CCc3cc4c(cc3C1C2)OCO4 (stereo not given) | -3.13% (inactive) |
| CCN1C(=NCC(C)C)N[C@@H](CCc2ccccc2)[C@H](C(=O)NCC(C)C)[C@H]1C | 0.929% (inactive) and -2.38% (inactive) |
| CCS(=O)(=O)c1cc([N+](=O)[O-])c(Sc2ccccc2N)s1 | 52.5% (active) |
| O=C(COC(=O)c1ccccn1)Nc1cccc2ccccc12 | -1.89% (inactive) |
| CCc1ccc(OCC(=O)NCC(c2ccc(Cl)cc2)N2CCCCC2)cc1 (stereo not given) | -2.84% (inactive) |
| COC(=O)c1ccccc1NC(=O)CSc1n[nH]c(-c2ccncc2)n1 | -2.03% (inactive) |
| CCOc1cccc2c1OC1(CCCCC1)N1N=C(c3cccnc3)CC21 (stereo not given) | 40.7% (active) |
| COC(=O)c1sccc1NC(=O)c1ccc(Cl)cc1 | -0.926% (inactive) |
| CCOC(=O)c1sc(=NC(=O)c2ccc(Br)cc2)n(C)c1C | 7.25% (inactive) |
| CCN(CC)c1ccc(C(=O)NNC(=O)CCc2nc3ccccc3c(=O)[nH]2)cc1 | 8.34% (inactive) |
| CSCC[C@H](NC(=O)N1CCn2c1nc1ccccc12)C(=O)NCc1ccc2c(c1)OCO2 | 0.519% (inactive) |
| O=S(=O)(/N=C(/Nc1ccccn1)c1ccccc1)c1ccc(Cl)cc1 | 15.2% (active) |
| O=C(C(=O)N1CCc2ccccc2C1)N1CCc2ccccc2C1 | -2.04% (inactive) |
| CC(C)(C)c1ccc(OC2=CS(=O)(=O)c3ccccc32)cc1 | 81.1% (active) |
| Cc1cc([N+](=O)[O-])c(-c2ccc(/C=N/n3cnnc3)o2)cc1Cl | 15.8% (inactive) |
| Cc1nc([N+](=O)[O-])cn1CC(=O)Nc1ccc(Cl)cc1 | -1.69% (inactive) |
| CCS(=O)(=O)c1ccc2oc(SCC(=O)N3c4ccccc4CC3C)nc2c1 (stereo not given) | -5.84% (inactive) |
| CCOc1ccc(C(C)=O)cc1COC(=O)c1cnc(Cl)c(Cl)c1 | -0.208% (inactive) |
| O=C(CCCCCn1c(=S)[nH]c2ccsc2c1=O)NC1CCCCC1 | -3.34% (inactive) |
| O=C(NCCCO)c1cc2c([nH]c3ccccc32)c(-c2ccc(F)cc2)n1 | 1.63% (inactive) |
| COc1ccc(N2C(=O)CC(Sc3n[nH]c(-c4ccc(C)cc4)n3)C2=O)cc1 (stereo not given) | -1.55% (inactive) |
